Where “and” joins values, the source holds several entries; their conditions need not be identical. Equal values may be shown once. Out of some 360,000 compounds screened, about 3,000 (0.83%) were called active. Rule as the data show it: active = inhibition above about 50%; inactive = the rest. The full list was thinned out, with actives kept by preference. More than one record can exist for a structure, and the calls need not agree.

The target in this assay is DNA (cytosine-5)-methyltransferase 1 (Homo sapiens) (UniProt P26358). Briefly: human DNMT1 methyltransferase inhibitors, primary screen, biochemical, molecular beacon, fluorescence, HinP1I cleavage, uHTS (AID 588458). Conditions: at 10 µM, stronger effect = higher value.
DNA (cytosine-5)-methyltransferase 1 (Homo sapiens), sequence (P26358 504-1616 limits assumed): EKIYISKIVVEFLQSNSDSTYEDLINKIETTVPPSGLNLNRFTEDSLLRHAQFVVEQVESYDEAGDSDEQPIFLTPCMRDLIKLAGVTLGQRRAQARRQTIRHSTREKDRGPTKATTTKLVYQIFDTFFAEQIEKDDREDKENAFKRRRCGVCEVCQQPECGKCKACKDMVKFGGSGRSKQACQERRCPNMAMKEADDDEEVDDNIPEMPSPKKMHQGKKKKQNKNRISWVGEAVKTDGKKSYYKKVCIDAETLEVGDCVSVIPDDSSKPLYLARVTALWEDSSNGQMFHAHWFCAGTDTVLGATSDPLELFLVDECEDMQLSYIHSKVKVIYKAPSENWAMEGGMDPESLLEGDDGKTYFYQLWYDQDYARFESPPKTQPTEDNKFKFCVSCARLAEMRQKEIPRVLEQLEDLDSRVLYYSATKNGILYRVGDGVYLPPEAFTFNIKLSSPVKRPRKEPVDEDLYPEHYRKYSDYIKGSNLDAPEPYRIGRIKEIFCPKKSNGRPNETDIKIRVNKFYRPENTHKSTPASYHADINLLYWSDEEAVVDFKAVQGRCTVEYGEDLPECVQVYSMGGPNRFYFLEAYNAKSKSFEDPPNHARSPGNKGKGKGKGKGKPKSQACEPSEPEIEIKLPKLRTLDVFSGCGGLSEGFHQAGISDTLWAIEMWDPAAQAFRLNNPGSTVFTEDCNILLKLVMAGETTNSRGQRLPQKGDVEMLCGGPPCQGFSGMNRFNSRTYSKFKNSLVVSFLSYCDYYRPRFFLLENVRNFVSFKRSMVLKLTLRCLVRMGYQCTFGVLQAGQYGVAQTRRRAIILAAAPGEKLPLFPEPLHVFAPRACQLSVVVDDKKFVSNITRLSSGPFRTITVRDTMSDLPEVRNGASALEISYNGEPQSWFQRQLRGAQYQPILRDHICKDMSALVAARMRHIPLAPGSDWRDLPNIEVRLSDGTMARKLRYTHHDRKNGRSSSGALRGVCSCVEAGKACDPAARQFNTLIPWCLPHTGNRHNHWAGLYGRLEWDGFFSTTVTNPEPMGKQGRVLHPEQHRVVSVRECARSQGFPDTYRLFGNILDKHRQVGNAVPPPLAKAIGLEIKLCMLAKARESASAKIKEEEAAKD
As to `O=C(O)C1CCC(CNS(=O)(=O)c2ccc(Br)cc2)CC1` (stereo not drawn), the inhibition (reported as % activation of signal) was 0.46% (inactive).
As to `O=C(Nc1ccc2ccccc2c1)Nc1ccc2snnc2c1`, the inhibition (reported as % activation of signal) was -8.95% (inactive).
For the compound `COc1ccc(NC(=O)CC2C(=O)NC3CCCCC3N2C(=O)c2ccc(F)cc2)cc1` (stereo not drawn), the inhibition (reported as % activation of signal) was 4.5% (inactive).
In the case of `CC(C(=O)NC1CCS(=O)(=O)C1)N1C(=O)/C(=C/c2ccc(Cl)cc2)SC1=S` (stereo not drawn), the inhibition (reported as % activation of signal) was -2.43% (inactive).
Consider `COc1cc(OC)cc(-c2sc3ccc(OC)cc3c2-c2ccc3cc[nH]c3c2)c1`, for which the inhibition (reported as % activation of signal) is -17.8% (inactive).
`CCOc1cc(NC(=O)c2ccco2)c(OCC)cc1NC(=O)COc1ccccc1`: the inhibition (reported as % activation of signal) is 67.3% (active).
Next, `COc1ccc(NC(=O)CCC(=O)Nc2cc(OC)c(NC(=O)c3ccco3)cc2OC)c(OC)c1`: -1.01% (inactive); `C/C(=N\NC(=O)CCn1nc(C)cc1C)C(C)(C)C`: -0.8% (inactive); `O=C(NNC(=O)c1ccc(Cl)nc1)c1ccc(Br)cc1`: 5.15% (inactive).
Regarding `N#Cc1c(NC(=O)CCCN2C(=O)c3ccccc3C2=O)oc(-c2ccccc2)c1-c1ccccc1`, the inhibition (reported as % activation of signal) is -7.82% (inactive).
Consider `CSc1nc(-c2ccco2)nn1C(=O)c1ccccc1Cl`, for which the inhibition (reported as % activation of signal) was 4.2% (inactive).
For the compound `CCN(Cc1ccncc1)C(=O)CCc1ccccc1`, the inhibition (reported as % activation of signal) is -1.63% (inactive).
`CCCNC(=O)C1(C)CCN1C(=O)Cc1ccc(-c2ccccc2)cc1` (stereo not drawn): the inhibition (reported as % activation of signal) is -1.26% (inactive).
For `CCOc1cc(CNCCN(C)C)c(Cl)cc1OCC(=O)NCCc1ccccc1`, the inhibition (reported as % activation of signal) was 2.37% (inactive).
With `COc1cc(/C=N/N=C(\N)c2nonc2N)cc(OC)c1OC`, the inhibition (reported as % activation of signal) was -0.45% (inactive).
Under `COCCn1cnnc1SCC(=O)Nc1cccc(S(=O)(=O)N2CCCCC2)c1` stands -1.49% (inactive); under `Cc1ccc(N=C2NC(=O)/C(=C/C=C/c3ccco3)S2)cc1C`, 71.1% (active); under `O=C(COC(=O)/C=C/c1cccc(Cl)c1)NCCc1ccccc1`, -1.37% (inactive).
Next, `O=C(COC(=O)CSc1nnc(-c2ccc(Cl)cc2)o1)Nc1cc(Cl)cc(Cl)c1`: 3.58% (inactive); `Cc1noc(C)c1COC(=O)COc1ccc(-c2ccccc2)cc1`: -6.7% (inactive).
Turning to `Cc1cc2c(cc1C)N1C(=O)c3cc4ccccc4cc3NC(=O)C1C(=O)N2` (stereo not drawn), the inhibition (reported as % activation of signal) is 40.5% (inactive).
Regarding `C=CCNC(=O)COC(=O)CNC(=O)c1cc(Cl)cc([N+](=O)[O-])c1`, the inhibition (reported as % activation of signal) was 6.93% (inactive).
`Cc1ccc(C(=O)NNC(=O)CSc2nnc3ccccn23)cc1`: the inhibition (reported as % activation of signal) is -3.3% (inactive).
With `N#Cc1cc([N+](=O)[O-])ccc1NCC1CCCO1` (stereo not drawn), the inhibition (reported as % activation of signal) was 0.79% (inactive).
Take `Cc1cc(C(=O)N2CCCC2(C)C(=O)O)c(C)o1` (stereo not drawn): the inhibition (reported as % activation of signal) is 8.96% (inactive).
For `COc1ccc(S(=O)(=O)N2CCC(C(=O)OCC(=O)c3ccccc3)CC2)cc1[N+](=O)[O-]`, the inhibition (reported as % activation of signal) is 6.89% (inactive).
Regarding `CCOC(=O)C1CCCN(C(=O)CSc2nnc3nc(C)cc(C)n23)C1` (stereo not drawn), the inhibition (reported as % activation of signal) was 0.98% (inactive).
For `CO/N=C(\C(=O)N[C@@H]1C(=O)N2C(C(=O)O)=C(COC(C)=O)CS[C@H]12)c1csc(N)n1` (stereo in doubt), the inhibition (reported as % activation of signal) was 20.2% (inactive) and 7.93% (inactive) and 65.2% (active).
With `CCN(C(=O)CSc1nc(N)cc(=O)[nH]1)C1CCS(=O)(=O)C1` (stereo not drawn), the inhibition (reported as % activation of signal) is 84.1% (active).
In the case of `Cc1cc(C(=O)OCC(=O)NCc2ccco2)c(C)n1-c1ccccc1`, the inhibition (reported as % activation of signal) was 55.9% (active).
Under `CCN(CC)P(=O)(C(NC(=O)OC)C(F)(F)C(F)(F)C(F)(F)C(F)F)N(CC)CC` (stereo not drawn) stands 0.14% (inactive); under `O=C(NCc1ccco1)c1cnn2c(C(F)(F)F)cc(-c3ccco3)nc12`, -0.51% (inactive).
For the compound `C/C=C\C=C\C(=O)N1CC2(CC(c3cccc(NC(=O)/C(C)=C\C)c3)=NO2)C[C@H]1C(N)=O` (stereo partly drawn), the inhibition (reported as % activation of signal) was -7.28% (inactive).
Regarding `Oc1c(C(c2cccs2)N2CCN(c3ccc(F)cc3)CC2)sc2ncnn12` (stereo not drawn), the inhibition (reported as % activation of signal) was 5.11% (inactive).
For the compound `CC(C)(C)C1C/C(=C/c2ccco2)C(=O)/C(=C/c2ccco2)C1` (stereo not drawn), the inhibition (reported as % activation of signal) is 95.9% (active).
In the case of `CCOC(=O)c1c(-c2cccc(N)c2)cn2ccccc12`, the inhibition (reported as % activation of signal) is 2.56% (inactive).
Take `Cc1ccc(C)n1-c1ccncc1`: the inhibition (reported as % activation of signal) is -0.41% (inactive).
On to `CC(C)(C)c1ccccc1NC(=O)CN1C(=O)NC2(CCCC2)C1=O`, for which the inhibition (reported as % activation of signal) is 1.67% (inactive).
As to `COc1cc(-c2nnc(NC(=O)CS(=O)(=O)c3ccc(Cl)cc3)o2)cc(OC)c1OC`, the inhibition (reported as % activation of signal) was 64.7% (active).
Turning to `CCCCNc1c(-c2cccc(Sc3ccc(OC)cc3)c2)nc2ccccn12`, the inhibition (reported as % activation of signal) is -24.9% (inactive).
Regarding `CSc1ccccc1NC(=O)C(C)N1C(=O)c2ccccc2S1(=O)=O` (stereo not drawn), the inhibition (reported as % activation of signal) is -0.34% (inactive).
Regarding `O=C(c1cccs1)N1CCC(c2nc3ccccc3s2)CC1`, the inhibition (reported as % activation of signal) is 73.8% (active).
Turning to `CCOc1ccc2[nH]c(=S)sc2c1`, the inhibition (reported as % activation of signal) is 0.55% (inactive).

For the origin of these results see PubChem BioAssay AID588458 (Sanford-Burnham Center for Chemical Genomics, 2011).
